From PubChem BioAssay (NCATS) come the findings set out here.

Test [1] can be described thus: qHTS to identify inhibitors of the type 1 interferon - major histocompatibility complex class I in skeletal muscle: primary screen against the NCATS LOPAC collection (AID 1347405).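 Further: lytic HiBiT luminescence reporting HLA-B protein level; on the % scale 0 is the no-effect control and ±100 the full control effect.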 The method in brief:
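Luminescence from HiBiT fused to endogenous HLA-B in CRISPR-engineered human myoblasts served as the read-out. Cells received 4.0 ng/ml IFN-beta plus compound (seven concentrations, 1:4.3 steps, highest 46 uM final) for 24 hrs before lytic detection.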
For orientation: In qHTS, concentration-response curves come from the screen itself.

Test [2] in a line: qHTS to identify inhibitors of the type 1 interferon - major histocompatibility complex class I in skeletal muscle: primary screen against the NCATS Pharmaceutical Collection (AID 1347407).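 Further: luminescence of HiBiT knocked into endogenous HLA-B as interferon-induced MHC class I level; on the % scale 0 is the no-effect control and ±100 the full control effect.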 The essentials:
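Cells were seeded with 4 ng/ml IFN-beta, incubated 1 h, then dosed with compounds over eight 1:5 steps up to 46 uM final. After 24 h at 37 C, HiBiT lytic reagent was added and luminescence read after 10 min lysis in the dark.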

The nature of test [3]: qHTS for inhibitors of adenylyl cyclases using a fission yeast platform: a pilot screen against the NCATS LOPAC library (AID 1347410).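 Further: plate controls were DMSO vehicle for no effect and DPI positive control for full effect.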 The method in brief: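 Growth medium went into the plates first, then compounds were pinned (final up to 57 µM), then CHP2027 yeast were added. Plates were incubated overnight (18 h) at 30C in the dark, and GFP was measured by laser scanning cytometry.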

For test [4], the target named is Protein phosphatase 1D (Homo sapiens) (UniProt O15297). The test is described as follows: RapidFire Mass Spectrometry qHTS Assay for Modulators of WT P53-Induced Phosphatase 1 (WIP1) (AID 1347424).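 Further: amount of dephosphorylated VEPPL-S-QETFS peptide product formed by WIP1.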 Further: potency means the concentration at half of the fitted maximal effect.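 On activity change, negative = inhibition: series mostly up to about 63 µM; plate controls were DMSO wells for no effect and GSK830371 inhibitor control at 10 µM for full effect.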 The essentials: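 WIP1 (10 nM final) was preincubated 1 h at room temperature with compounds in Tris-HCl pH 7.5, 30 mM MgCl2, TCEP, EGTA, BSA; 2 uM VEPPL-pS-QETFS phosphopeptide was added for 5 min, quenched with formic acid, and dephosphorylated product quantified by RapidFire MS.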

The target is the same in test [5]. The test is described as follows: Rhodamine-PBP qHTS Assay for Modulators of WT P53-Induced Phosphatase 1 (WIP1) (AID 1347425). Further: % of control where 0% means no effect. The essentials: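 The read-out is the change in Rhodamine-PBP fluorescence (f1 - f0, ex 525/em 598 nm) as Pi is released, read each minute for 11 min. Final reaction: 5 nM WIP1, 10 uM phosphopeptide VEPPL-pS-QETFS, 10 uM Rh-PBP, 50 mM Tris-HCl pH 7.5, 30 mM MgCl2. Compound was preincubated with enzyme for 1 hour at room temperature.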

The target of test [6] is Single-stranded DNA cytosine deaminase (Homo sapiens) (UniProt Q9GZX7). The test can be described thus: Validation qHTS assay for inhibitors of Activation Induced Cytidine Deaminase (AID): AID signal (AID 1347429). Further: on the % scale 0 is the no-effect control and ±100 the full control effect. The essentials:
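Fluorescence at 540 nm excitation and 590 nm emission reports ssDNA cytosine deamination by AID, with UDG in the same well. Compound-treated reactions ran 4 hr at room temperature with DJC20/DJC23 substrate, followed by 30 min NaOH treatment.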

Test [7] is described as follows: Primary qHTS for inhibitors of La Crosse Virus (LACV) - induced cell death in SH-SY5Y cells (AID 1508616).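 Further: top concentration of the series differs between compounds; 0% = infected DMSO wells and 100% = uninfected DMSO wells; higher means more rescue of cells from virus-induced death.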 The method in brief:
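Protection against LACV-induced cell death is scored in SH-SY5Y cells exposed to compounds and virus (0.01 MOI) for 6 days. Data normalized to virus-infected DMSO wells and virus-free DMSO wells.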

Test [8] has as its target Calcium and integrin-binding protein 1 (Homo sapiens) (UniProt Q99828). The test can be described thus: Validation qHTS for Identification of Calcium Integrin Binding protein 1 (CIB1) Competitor (AID 1508618). Further: on the % scale 0 is the no-effect control and ±100 the full control effect. The method in brief:
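CIB1-GST (1 uM final) incubated 15 min at room temperature with compounds (up to 114 uM), then FITC-labelled alphaIIb peptide (100 nM) added. FP read (Ex 480/Em 540) after 15 min, pH 7.4 buffer containing 5 mM CaCl2.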

The target is the same in test [9]. The test can be described thus: Primary qHTS for Identification of Calcium Integrin Binding Protein 1 (CIB1) Competitor (AID 1508620). The essentials:
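Fluorescence polarization competition: CIB1-GST (1 uM final) preincubated with compound 15 min at room temperature, then FITC-labeled alphaIIb peptide (100 nM final) added for another 15 min. Polarization read at Ex 480/Em 540.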

For test [10], the target named is Cytochrome P450 2C9 (Homo sapiens) (UniProt P11712). The test can be described thus: Cytochrome P450 family 2 subfamily C member 9 (CYP2C9) small molecule antagonists: luciferase biochemical (cell-free) qHTS assay (AID 1645842; active means well fitted curve in the direction sought with a large enough effect in the repeat runs; an effect the other way counts as inactive or inconclusive; further: nearly all actives have a fitted effect of over 55% in size; further: potency means the concentration at half of the fitted maximal effect). The method in brief:
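Luminescence, after 20 min with luciferin detection reagent, reflected CYP2C9 turnover during a 1 h NADPH-driven reaction at 37C. Enzyme-substrate mix contained 0.4% bovine serum albumin and was preincubated with compound 10 min at room temperature.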

Test [11] deals with Papain (Carica papaya) (UniProt P00784). The test is described as follows: Primary qHTS assay for inhibitors of the protease papain (AID 1645873).
A short description of test [12]: Primary qHTS for small molecule stabilizers of the endoplasmic reticulum resident proteome: Secreted ER Calcium Modulated Protein (SERCaMP) assay (AID 1508630). Further: on the % scale 0 is the no-effect control and ±100 the full control effect. The method in brief: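 GLuc-SERCaMP-expressing SH-SY5Y cells, pretreated 16 h with compound, are challenged with thapsigargin to empty ER calcium stores; after 4 h, coelenterazine is added directly to the medium and luminescence is imaged.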

Test [13] has as its target Cytochrome P450 2D6 (Homo sapiens) (UniProt P10635). The test is described as follows: Cytochrome P450 family 2 subfamily D member 6 (CYP2D6) small molecule antagonists: luciferase biochemical (cell-free) qHTS assay (AID 1645840; active means well fitted curve in the direction sought with a large enough effect in the repeat runs; an effect the other way counts as inactive or inconclusive; further: series mostly up to about 57 µM; on the % scale 0 is the no-effect control and ±100 the full control effect; nearly all actives have a fitted effect of over 55% in size). The essentials: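 P450-Glo luminescent screen: recombinant CYP2D6 enzyme–proluciferin substrate mix preincubated with compound 10 min at room temperature, then NADPH regeneration added for 1 h at room temperature. Detection reagent added for 20 min; luciferin light read as relative luminescence units.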

Test [14] in a line: Validation qHTS assay for inhibitors of Activation Induced Cytidine Deaminase (AID): UDG Counterscreen signal (AID 1347427). Further: 0% is about no effect. The method in brief: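 Counterscreen read of UDG activity (2 U/mL, 4/3x) in the FRET deamination format with AID (1 uM, 4/3x), DJC20/DJC23 substrates (250 nM, 4x), 4 h at room temperature. NaOH stop, fluorescence at 560 ex/665 em.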
A short description of test [15]: A High-Content qHTS Against Drug Library for the Identification of Small Molecules that Inhibit DYT1 Early Onset Primary Dystonia-Associated Cell Pathology (AID 1645839; calls by dose curve; further: series mostly up to about 46 µM). The method in brief: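 Readout: %pathology, the punctate EGFP-TorsinA distribution from imaging, as the primary channel and cell count as the toxicity counterscreen. HEK293 Flp-In cells expressing delE TorsinA were induced with tetracycline and treated with compound for 48 h.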

Test [16] can be described thus: Primary qHTS for inhibitors of nuclear receptor binding SET domain protein 2 (NSD2) in an isogenic RCH-ACV NSD2 p.E1099K mutant (9B) (AID 1645876). Further: nearly all actives have a fitted effect of over 70% in size. Further: potency means the concentration at half of the fitted maximal effect.

Each structure is given as a SMILES string. A number with no mark means an inactive call. Records with an inconclusive call do not appear. Activity calls are given as the source filed them. Unless noted, the call rests on the fitted dose curve; in most records, active means well fitted curve in the direction sought with a large enough effect; inconclusive means small, poorly fitted or top-dose-only effect, or another doubt; inactive means no such curve, though single readings can be large; an effect the other way counts as inactive or inconclusive.

Calcium and integrin-binding protein 1 (Homo sapiens), sequence (Q99828 whole entry, looked up): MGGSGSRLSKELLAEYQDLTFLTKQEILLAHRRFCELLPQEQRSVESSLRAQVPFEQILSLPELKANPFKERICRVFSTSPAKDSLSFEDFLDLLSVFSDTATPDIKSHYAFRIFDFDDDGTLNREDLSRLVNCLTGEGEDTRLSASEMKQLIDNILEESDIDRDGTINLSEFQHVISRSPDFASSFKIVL
Cytochrome P450 2D6 (Homo sapiens), sequence (P10635 whole entry, looked up): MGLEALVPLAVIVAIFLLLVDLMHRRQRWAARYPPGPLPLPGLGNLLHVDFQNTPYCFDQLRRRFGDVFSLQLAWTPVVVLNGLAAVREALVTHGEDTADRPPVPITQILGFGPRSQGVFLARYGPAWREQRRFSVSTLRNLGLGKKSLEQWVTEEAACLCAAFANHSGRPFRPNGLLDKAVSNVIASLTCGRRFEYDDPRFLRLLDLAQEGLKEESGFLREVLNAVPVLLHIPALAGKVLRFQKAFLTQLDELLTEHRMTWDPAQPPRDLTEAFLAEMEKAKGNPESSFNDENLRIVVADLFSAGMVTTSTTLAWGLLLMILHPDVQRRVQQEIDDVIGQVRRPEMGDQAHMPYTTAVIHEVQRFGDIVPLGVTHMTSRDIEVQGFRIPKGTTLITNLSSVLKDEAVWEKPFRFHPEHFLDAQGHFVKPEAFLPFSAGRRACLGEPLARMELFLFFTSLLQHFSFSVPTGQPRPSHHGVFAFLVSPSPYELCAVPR
Papain (Carica papaya), sequence (P00784 whole entry, looked up): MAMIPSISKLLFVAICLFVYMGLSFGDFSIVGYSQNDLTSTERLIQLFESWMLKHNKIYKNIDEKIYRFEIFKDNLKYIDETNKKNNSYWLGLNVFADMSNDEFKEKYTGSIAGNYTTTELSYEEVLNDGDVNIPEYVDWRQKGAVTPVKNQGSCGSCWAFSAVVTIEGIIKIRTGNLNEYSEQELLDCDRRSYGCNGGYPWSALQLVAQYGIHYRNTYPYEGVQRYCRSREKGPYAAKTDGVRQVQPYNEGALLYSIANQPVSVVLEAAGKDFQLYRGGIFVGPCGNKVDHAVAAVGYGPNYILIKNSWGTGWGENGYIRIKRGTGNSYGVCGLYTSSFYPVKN
Single-stranded DNA cytosine deaminase (Homo sapiens), sequence (Q9GZX7 whole entry, looked up): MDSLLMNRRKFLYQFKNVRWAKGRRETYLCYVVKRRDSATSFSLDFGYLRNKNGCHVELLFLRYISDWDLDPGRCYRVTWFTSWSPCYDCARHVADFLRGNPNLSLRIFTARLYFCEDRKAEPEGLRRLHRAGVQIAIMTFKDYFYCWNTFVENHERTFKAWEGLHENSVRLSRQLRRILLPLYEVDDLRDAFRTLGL
Cytochrome P450 2C9 (Homo sapiens), sequence (P11712 whole entry, looked up): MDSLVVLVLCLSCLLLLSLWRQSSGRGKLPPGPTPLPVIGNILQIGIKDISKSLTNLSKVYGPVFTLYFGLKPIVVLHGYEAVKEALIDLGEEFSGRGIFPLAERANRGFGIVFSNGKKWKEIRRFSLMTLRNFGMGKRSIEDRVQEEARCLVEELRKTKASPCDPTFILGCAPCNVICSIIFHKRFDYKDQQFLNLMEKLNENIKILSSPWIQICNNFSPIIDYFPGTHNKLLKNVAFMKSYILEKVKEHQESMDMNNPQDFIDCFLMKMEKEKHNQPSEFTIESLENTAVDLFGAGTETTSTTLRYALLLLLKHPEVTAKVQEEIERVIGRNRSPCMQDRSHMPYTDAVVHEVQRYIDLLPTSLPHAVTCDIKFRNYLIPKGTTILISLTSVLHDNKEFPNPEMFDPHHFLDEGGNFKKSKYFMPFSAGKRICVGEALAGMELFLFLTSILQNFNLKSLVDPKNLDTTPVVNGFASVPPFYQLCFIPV
Protein phosphatase 1D (Homo sapiens), sequence (O15297 whole entry, looked up): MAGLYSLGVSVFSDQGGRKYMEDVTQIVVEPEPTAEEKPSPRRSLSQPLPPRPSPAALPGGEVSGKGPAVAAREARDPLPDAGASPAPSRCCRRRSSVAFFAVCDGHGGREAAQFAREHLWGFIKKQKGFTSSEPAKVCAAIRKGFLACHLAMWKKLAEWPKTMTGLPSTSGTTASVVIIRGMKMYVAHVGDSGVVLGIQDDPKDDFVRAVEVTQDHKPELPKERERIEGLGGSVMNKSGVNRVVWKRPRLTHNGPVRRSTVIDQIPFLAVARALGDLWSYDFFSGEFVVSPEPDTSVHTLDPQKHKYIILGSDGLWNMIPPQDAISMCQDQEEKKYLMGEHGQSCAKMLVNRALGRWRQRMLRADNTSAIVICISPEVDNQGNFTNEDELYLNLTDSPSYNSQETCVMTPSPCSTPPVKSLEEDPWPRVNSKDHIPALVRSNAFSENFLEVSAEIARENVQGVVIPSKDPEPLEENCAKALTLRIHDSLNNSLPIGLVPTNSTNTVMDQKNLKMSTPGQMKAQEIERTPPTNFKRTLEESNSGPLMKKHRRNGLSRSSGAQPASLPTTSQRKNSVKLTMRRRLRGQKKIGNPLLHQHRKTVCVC

`CCNC(=O)N1CCN(CCCC(c2ccc(F)cc2)c2ccc(F)cc2)CC1`: the Potency entry in [1], in [2], in test [4], in test [6], in test [7] and in test [9] was “inactive” each time. The Potency result in test [10] and in test [11] was “inactive” throughout. Besides, the outcome in test [3], in [5] and in [8] was inactive.

Consider `Cc1ccc(Cl)c(Nc2ccccc2C(=O)O)c1Cl`, for which the Potency entry in [1], in test [2], in test [6], in [7], in test [9] and in [12] was “inactive” each time. Further, the Potency result in [13] was “inactive”. For the same compound, in test [3], the outcome was inactive. The Potency in [4] was 17.8 µM (active).

As for `CN(C(=O)CCCOc1ccc2[nH]c(=O)ccc2c1)C1CCCCC1`, the Potency entry in test [1], in [2], in test [6], in test [7], in test [9] and in test [12] was “inactive” in each case. In addition, the Potency entry in test [15], in [13] and in test [11] was “inactive” each time. Further, the call in test [3], in test [5], in test [14] and in test [8] was inactive. In test [10], the Potency is 13.8 µM (active).

Consider `CN1CCN(CC(=O)N2c3ccccc3C(=O)Nc3cccnc32)CC1`, for which the Potency result in test [1], in test [6], in test [7], in test [12] and in test [11] was “inactive” throughout. Also, the activity change, negative = inhibition in test [2] is -1.82% [at 3.83 µM]; in test [4], -2.97% [at 6.17 µM]; in test [5], 8.19% [at 4.81 µM]; in test [9], -0.936% [at 12.4 µM]; in [13], 3.24% [at 4.83 µM]; in test [10], 3.44% [at 4.83 µM]. Also, the result in test [3] and in test [8] was inactive.

Consider `Cc1cccc(C)c1NC(=O)C(C)N` (configuration not stated), for which the Potency result in [1], in test [2], in test [6], in [7], in [9] and in test [12] was “inactive” throughout. Also, the Potency entry in [15], in test [13], in [10] and in test [11] was “inactive” in each case. The result in test [3], in test [5], in test [14] and in [8] was inactive.

Consider `C[N+](C)(C)CCCCCCCCCC[N+](C)(C)C`, for which the Potency result in test [1], in [4], in test [6], in test [7], in test [9] and in test [12] was “inactive” throughout. Also, the Potency entry in test [15], in test [13], in [10], in [11] and in [16] was “inactive” throughout. Moreover, the result in [3], in [5], in test [14] and in test [8] was inactive.

As for `O=c1[nH]c(=O)n([C@H]2C[C@H](O)[C@@H](CO)O2)cc1Br`, the Potency result in [1], in test [4], in test [6], in test [7], in [9] and in test [12] was “inactive” in each case. In addition, the Potency result in test [13], in [10] and in test [11] was “inactive” each time. Also, the compound was classed as inactive in test [3], in [5], in test [14] and in test [8]. Further, in test [16], the Potency is 0.841 µM (active).

Turning to `CN(C)CCN(Cc1cccs1)c1ccccn1`, the Potency entry in test [1], in [4], in test [6], in test [7], in [9] and in test [12] was “inactive” throughout. Moreover, the Potency entry in test [15], in test [10], in test [11] and in test [16] was “inactive” each time. In addition, the compound was called inactive in test [3], in test [5], in test [14] and in test [8].

Consider `C[C@@H](O)[C@H]1C(=O)N2C(C(=O)O)=C(SCCN=CN)C[C@H]12`, for which the Potency result in [1], in test [2], in test [6], in [7], in test [9] and in test [12] was “inactive” throughout. Further, the Potency entry in [15], in test [13], in [11] and in test [16] was “inactive” each time. The compound was called inactive in test [3], in [5] and in [8].
